In the supplement of paper PMC12494721:
Counter-ions that a name gives are not always drawn.

Experiments:
Details in all cases: incubation time: 27 h, anaerobic, 37 °C;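 for the amine columns active = adjusted P below 0.05 in both replicates with a change the same way and a mean fold change under 0.8 or over 1.25; inactive = the rest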
[1] = test system: Clostridium sporogenes DSM 1664; assay: growth (OD595) fold change vs plate DMSO controls (fold change (ratio)); higher = more growth
Outline: (§1)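 Each value is the mean of 2 biological replicates, and fold changes above 1.5 were set to NA. The underlying readings were taken at 595 nm from shaken anaerobic mGAM cultures in 96-well plates after 27 h at 37 °C. They were blank-subtracted, corrected for compound background using 20 µM compound solutions in water, and converted to OD with a calibration factor of 5. Growth is the fold change relative to the median of the plate DMSO controls.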

Escherichia coli IAI1 [2] = assay: as above
Outline: as §1

[3] = test system: Klebsiella aerogenes DSM 30053; assay: as above
Outline: as §1

[4] = test system: Ruminococcus gnavus DSM 108212; assay: as above
Outline: as §1

[5] = test system: Klebsiella aerogenes DSM 30053; assay: fold change of Histamine concentration vs plate DMSO controls (fold change (ratio)); higher = more amine produced, active = hit call of the paper (significant change in both replicates, either direction)
Outline: (§2)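 Using LC–triple-quadrupole MS with dynamic MRM, amines were quantified against external calibration curves and corrected for drift within each batch. Samples were whole anaerobic mGAM cultures of four gut strains, grown 27 h at 37 °C from OD 0.1 before 1:1 dilution, extracted with cold acetonitrile/methanol containing 0.1% formic acid and centrifuged. Compounds were present at 20 µM final (sweeteners at 50 µM final). The numbers are fold changes versus plate DMSO controls, each the mean of 2 biological replicates.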

[6] = test system: Clostridium sporogenes DSM 1664; assay: fold change of Tryptamine concentration vs plate DMSO controls (fold change (ratio)); higher = more amine produced, active = hit call of the paper (significant change in both replicates, either direction)
Outline: as §2

[7] = test system: Ruminococcus gnavus DSM 108212; assay: as above
Outline: as §2

Escherichia coli IAI1 [8] = assay: fold change of Putrescine concentration vs plate DMSO controls (fold change (ratio)); higher = more amine produced, active = hit call of the paper (significant change in both replicates, either direction)
Outline: as §2

[9] = test system: Klebsiella aerogenes DSM 30053; assay: as above
Outline: as §2

Escherichia coli IAI1 [10] = assay: fold change of Cadaverine concentration vs plate DMSO controls (fold change (ratio)); higher = more amine produced, active = hit call of the paper (significant change in both replicates, either direction)
Outline: as §2

[11] = test system: Klebsiella aerogenes DSM 30053; assay: as above
Outline: as §2

[12] = test system: Ruminococcus gnavus DSM 108212; assay: fold change of 2-Phenylethylamine concentration vs plate DMSO controls (fold change (ratio)); higher = more amine produced, active = hit call of the paper (significant change in both replicates, either direction)
Outline: as §2

CO[C@@]1(NC(=O)C(C(=O)O)c2ccc(O)cc2)C(=O)N2C(C(=O)O)=C(CSc3nnnn3C)CO[C@@H]21 (some centres undefined) [Moxalactam disodium salt] (20 µM)
growth [1]: 0 | growth (Escherichia coli IAI1 [2]): 0.0889 | growth [3]: 1.02 | growth [4]: 0.0817 | fold change of Histamine concentration [5]: 0.893 (inactive) | fold change of Tryptamine concentration [6]: 0.0273 (active) | fold change of Tryptamine concentration [7]: 0.06 (active) | fold change of Putrescine concentration (Escherichia coli IAI1 [8]): 1.5 (inactive) | fold change of Putrescine concentration [9]: 1.02 (inactive) | fold change of Cadaverine concentration (Escherichia coli IAI1 [10]): 2 (active) | fold change of Cadaverine concentration [11]: 1.02 (inactive) | fold change of 2-Phenylethylamine concentration [12]: 0.0586 (active)

Cn1nnnc1SCC1=C(C(=O)O)N2C(=O)[C@@H](NC(=O)[C@H](O)c3ccccc3)[C@H]2SC1 [Cefamandole sodium salt] (20 µM)
growth [1]: 0 | growth (Escherichia coli IAI1 [2]): 0.0343 | growth [3]: 1.08 | growth [4]: 0.971 | fold change of Histamine concentration [5]: 1.04 (inactive) | fold change of Tryptamine concentration [6]: 0.0204 (active) | fold change of Tryptamine concentration [7]: 0.141 (active) | fold change of Putrescine concentration (Escherichia coli IAI1 [8]): 0.968 (inactive) | fold change of Putrescine concentration [9]: 1.02 (inactive) | fold change of Cadaverine concentration (Escherichia coli IAI1 [10]): 2.1 (active) | fold change of Cadaverine concentration [11]: 1.06 (inactive) | fold change of 2-Phenylethylamine concentration [12]: 0.118 (active)

CCc1nn(CCCN2CCN(c3cccc(Cl)c3)CC2)c(=O)n1CCOc1ccccc1 [Nefazodone hydrochloride] (20 µM)
growth [1]: 1.05 | growth (Escherichia coli IAI1 [2]): 1.01 | growth [3]: 1.17 | growth [4]: 0.822 | fold change of Histamine concentration [5]: 0.853 (inactive) | fold change of Tryptamine concentration [6]: 0.922 (inactive) | fold change of Tryptamine concentration [7]: 0.793 (active) | fold change of Putrescine concentration (Escherichia coli IAI1 [8]): 0.996 (inactive) | fold change of Putrescine concentration [9]: 0.996 (inactive) | fold change of Cadaverine concentration (Escherichia coli IAI1 [10]): 1.03 (inactive) | fold change of Cadaverine concentration [11]: 1.03 (inactive) | fold change of 2-Phenylethylamine concentration [12]: 0.824 (inactive)

CCOc1nc2cccc(C(=O)OCc3oc(=O)oc3C)c2n1Cc1ccc(-c2ccccc2-c2noc(=O)[nH]2)cc1 [Azilsartan medoxomil] (20 µM)
growth [1]: 1.04 | growth (Escherichia coli IAI1 [2]): 1 | growth [3]: 0.984 | growth [4]: 1.1 | fold change of Histamine concentration [5]: 1.04 (inactive) | fold change of Tryptamine concentration [6]: 1.01 (inactive) | fold change of Tryptamine concentration [7]: 1.07 (inactive) | fold change of Putrescine concentration (Escherichia coli IAI1 [8]): 1.02 (inactive) | fold change of Putrescine concentration [9]: 1.01 (inactive) | fold change of Cadaverine concentration (Escherichia coli IAI1 [10]): 0.997 (inactive) | fold change of Cadaverine concentration [11]: 0.999 (inactive) | fold change of 2-Phenylethylamine concentration [12]: 1.03 (inactive)

CNCCC=C1c2ccccc2CCc2ccccc21 [Nortriptyline hydrochloride] (20 µM)
growth [1]: 1.11 | growth (Escherichia coli IAI1 [2]): 0.972 | growth [3]: 0.974 | growth [4]: 1.28 | fold change of Histamine concentration [5]: 1.09 (inactive) | fold change of Tryptamine concentration [6]: 1.06 (inactive) | fold change of Tryptamine concentration [7]: 0.993 (inactive) | fold change of Putrescine concentration (Escherichia coli IAI1 [8]): 0.975 (inactive) | fold change of Putrescine concentration [9]: 1.02 (inactive) | fold change of Cadaverine concentration (Escherichia coli IAI1 [10]): 1.04 (inactive) | fold change of Cadaverine concentration [11]: 0.989 (inactive) | fold change of 2-Phenylethylamine concentration [12]: 1.03 (inactive)

c1ccc([C@H]2CN3CCSC3=N2)cc1 [Levamisole hydrochloride] (20 µM)
growth [1]: 1 | growth (Escherichia coli IAI1 [2]): 0.988 | growth [3]: 0.966 | growth [4]: 1 | fold change of Histamine concentration [5]: 1.07 (inactive) | fold change of Tryptamine concentration [6]: 0.986 (inactive) | fold change of Tryptamine concentration [7]: 0.908 (inactive) | fold change of Putrescine concentration (Escherichia coli IAI1 [8]): 0.967 (inactive) | fold change of Putrescine concentration [9]: 1.02 (inactive) | fold change of Cadaverine concentration (Escherichia coli IAI1 [10]): 1.01 (inactive) | fold change of Cadaverine concentration [11]: 0.994 (inactive) | fold change of 2-Phenylethylamine concentration [12]: 0.961 (inactive)

c1ccc2cc3c(ccc4ccccc43)cc2c1 [Benz[a]anthracene] (20 µM)
growth [1]: 1.13 | growth (Escherichia coli IAI1 [2]): 0.981 | growth [3]: 1.02 | growth [4]: 0.97 | fold change of Histamine concentration [5]: 1.07 (inactive) | fold change of Tryptamine concentration [6]: 1.17 (inactive) | fold change of Tryptamine concentration [7]: 1.12 (inactive) | fold change of Putrescine concentration (Escherichia coli IAI1 [8]): 1.02 (inactive) | fold change of Putrescine concentration [9]: 0.901 (inactive) | fold change of Cadaverine concentration (Escherichia coli IAI1 [10]): 0.963 (inactive) | fold change of Cadaverine concentration [11]: 1.17 (inactive) | fold change of 2-Phenylethylamine concentration [12]: 1.3 (inactive)

c1ccc2[nH]c(-c3cscn3)nc2c1 [Tiabendazole] (20 µM)
growth [1]: 1.06 | growth (Escherichia coli IAI1 [2]): 0.991 | growth [3]: 0.899 | growth [4]: 0.962 | fold change of Histamine concentration [5]: 1.12 (inactive) | fold change of Tryptamine concentration [6]: 1.01 (inactive) | fold change of Tryptamine concentration [7]: 1.02 (inactive) | fold change of Putrescine concentration (Escherichia coli IAI1 [8]): 0.997 (inactive) | fold change of Putrescine concentration [9]: 0.964 (inactive) | fold change of Cadaverine concentration (Escherichia coli IAI1 [10]): 1.04 (inactive) | fold change of Cadaverine concentration [11]: 0.979 (inactive) | fold change of 2-Phenylethylamine concentration [12]: 1.04 (inactive)

O=c1[nH]cnc2c1ncn2[C@H]1CC[C@@H](CO)O1 [Didanosine] (20 µM)
growth [1]: 1.07 | growth (Escherichia coli IAI1 [2]): 1.03 | growth [3]: 1.03 | growth [4]: 1.08 | fold change of Histamine concentration [5]: 0.958 (inactive) | fold change of Tryptamine concentration [6]: 0.992 (inactive) | fold change of Tryptamine concentration [7]: 1.15 (inactive) | fold change of Putrescine concentration (Escherichia coli IAI1 [8]): 1.14 (inactive) | fold change of Putrescine concentration [9]: 1.08 (inactive) | fold change of Cadaverine concentration (Escherichia coli IAI1 [10]): 1.69 (active) | fold change of Cadaverine concentration [11]: 1.03 (inactive) | fold change of 2-Phenylethylamine concentration [12]: 1.16 (inactive)

COc1cc(NS(=O)(=O)c2ccc(N)cc2)ncn1 [Sulfamonomethoxine] (20 µM)
growth [1]: 1.06 | growth (Escherichia coli IAI1 [2]): 0.996 | growth [3]: 0.978 | growth [4]: 1.09 | fold change of Histamine concentration [5]: 1.11 (inactive) | fold change of Tryptamine concentration [6]: 0.982 (inactive) | fold change of Tryptamine concentration [7]: 0.944 (inactive) | fold change of Putrescine concentration (Escherichia coli IAI1 [8]): 0.911 (inactive) | fold change of Putrescine concentration [9]: 1.02 (inactive) | fold change of Cadaverine concentration (Escherichia coli IAI1 [10]): 1.03 (inactive) | fold change of Cadaverine concentration [11]: 0.991 (inactive) | fold change of 2-Phenylethylamine concentration [12]: 0.915 (inactive)

CC(=O)OC(C)C[N+](C)(C)C (centres undefined) [Methacholine chloride] (20 µM)
growth [1]: 0.962 | growth (Escherichia coli IAI1 [2]): 1.02 | growth [3]: 0.965 | growth [4]: 0.97 | fold change of Histamine concentration [5]: 0.992 (inactive) | fold change of Tryptamine concentration [6]: 1.01 (inactive) | fold change of Tryptamine concentration [7]: 1.06 (inactive) | fold change of Putrescine concentration (Escherichia coli IAI1 [8]): 1.09 (inactive) | fold change of Putrescine concentration [9]: 1 (inactive) | fold change of Cadaverine concentration (Escherichia coli IAI1 [10]): 0.985 (inactive) | fold change of Cadaverine concentration [11]: 0.989 (inactive) | fold change of 2-Phenylethylamine concentration [12]: 1.08 (inactive)

O=C1OC(c2ccc(O)cc2)(c2ccc(O)cc2)c2ccccc21 [Phenolphthalein] (20 µM)
growth [1]: 1.03 | growth (Escherichia coli IAI1 [2]): 0.983 | growth [3]: 0.993 | growth [4]: 0.964 | fold change of Histamine concentration [5]: 1 (inactive) | fold change of Tryptamine concentration [6]: 0.974 (inactive) | fold change of Tryptamine concentration [7]: 1 (inactive) | fold change of Putrescine concentration (Escherichia coli IAI1 [8]): 0.991 (inactive) | fold change of Putrescine concentration [9]: 0.977 (inactive) | fold change of Cadaverine concentration (Escherichia coli IAI1 [10]): 0.965 (inactive) | fold change of Cadaverine concentration [11]: 1.02 (inactive) | fold change of 2-Phenylethylamine concentration [12]: 0.986 (inactive)
